Test results taken from ChEMBL document CHEMBL2218924, “A broad activity screen in support of a chemogenomic map for kinase signalling research and drug discovery” (Biochem J, 2013).

Columns and labels:
[1] = target: T1, Mitogen-activated protein kinase kinase kinase 7 (Homo sapiens) (UniProt O43318); conditions: at 1 µM
T1 sequence (whole entry): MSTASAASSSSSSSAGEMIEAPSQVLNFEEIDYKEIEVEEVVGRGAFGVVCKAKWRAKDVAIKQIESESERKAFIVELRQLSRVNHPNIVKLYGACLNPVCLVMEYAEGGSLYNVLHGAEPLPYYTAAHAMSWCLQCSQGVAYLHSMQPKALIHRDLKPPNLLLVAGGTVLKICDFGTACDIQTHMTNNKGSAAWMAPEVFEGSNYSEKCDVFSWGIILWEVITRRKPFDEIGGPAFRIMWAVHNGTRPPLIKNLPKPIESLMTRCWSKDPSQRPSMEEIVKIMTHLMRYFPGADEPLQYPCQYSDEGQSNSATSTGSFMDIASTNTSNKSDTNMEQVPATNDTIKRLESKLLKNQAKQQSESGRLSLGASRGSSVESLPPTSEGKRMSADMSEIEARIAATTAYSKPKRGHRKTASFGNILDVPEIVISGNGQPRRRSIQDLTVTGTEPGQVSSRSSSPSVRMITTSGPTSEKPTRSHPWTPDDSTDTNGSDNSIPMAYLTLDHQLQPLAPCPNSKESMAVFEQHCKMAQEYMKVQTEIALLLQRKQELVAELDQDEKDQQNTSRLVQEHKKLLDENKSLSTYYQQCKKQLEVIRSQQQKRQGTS

[2] = target: T1, Mitogen-activated protein kinase kinase kinase 7 (Homo sapiens); conditions: at 10 µM
[3] = target: T2, Serine/threonine-protein kinase TAO1 (Homo sapiens) (UniProt Q7L7X3); conditions: at 10 µM
T2 sequence (whole entry): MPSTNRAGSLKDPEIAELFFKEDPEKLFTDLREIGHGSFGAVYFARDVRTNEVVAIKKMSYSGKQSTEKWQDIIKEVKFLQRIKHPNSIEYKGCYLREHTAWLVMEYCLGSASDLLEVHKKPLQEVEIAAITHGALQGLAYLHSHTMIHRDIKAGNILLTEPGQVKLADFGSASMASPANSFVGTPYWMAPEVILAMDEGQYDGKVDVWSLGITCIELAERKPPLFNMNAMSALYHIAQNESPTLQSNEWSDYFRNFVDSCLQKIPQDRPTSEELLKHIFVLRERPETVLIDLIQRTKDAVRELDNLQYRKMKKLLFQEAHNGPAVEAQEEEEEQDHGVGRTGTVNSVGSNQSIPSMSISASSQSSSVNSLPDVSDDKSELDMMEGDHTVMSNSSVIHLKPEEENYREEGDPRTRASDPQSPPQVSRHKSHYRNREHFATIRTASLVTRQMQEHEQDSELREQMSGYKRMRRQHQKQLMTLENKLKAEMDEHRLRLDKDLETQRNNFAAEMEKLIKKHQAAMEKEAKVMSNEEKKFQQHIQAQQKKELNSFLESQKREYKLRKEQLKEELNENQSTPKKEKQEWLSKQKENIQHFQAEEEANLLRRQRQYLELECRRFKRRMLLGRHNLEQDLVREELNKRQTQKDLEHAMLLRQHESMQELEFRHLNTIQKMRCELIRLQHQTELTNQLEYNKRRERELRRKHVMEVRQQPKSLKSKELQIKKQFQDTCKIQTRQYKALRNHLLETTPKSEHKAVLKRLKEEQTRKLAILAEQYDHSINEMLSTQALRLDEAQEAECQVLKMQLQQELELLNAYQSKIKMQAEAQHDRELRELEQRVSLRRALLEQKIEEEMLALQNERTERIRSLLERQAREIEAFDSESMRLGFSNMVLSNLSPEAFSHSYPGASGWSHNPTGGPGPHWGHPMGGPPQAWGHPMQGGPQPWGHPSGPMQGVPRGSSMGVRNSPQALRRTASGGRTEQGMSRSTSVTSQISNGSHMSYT

[4] = target: T3, Serine/threonine-protein kinase TAO2 (Homo sapiens) (UniProt Q9UL54); conditions: at 10 µM
T3 sequence (whole entry): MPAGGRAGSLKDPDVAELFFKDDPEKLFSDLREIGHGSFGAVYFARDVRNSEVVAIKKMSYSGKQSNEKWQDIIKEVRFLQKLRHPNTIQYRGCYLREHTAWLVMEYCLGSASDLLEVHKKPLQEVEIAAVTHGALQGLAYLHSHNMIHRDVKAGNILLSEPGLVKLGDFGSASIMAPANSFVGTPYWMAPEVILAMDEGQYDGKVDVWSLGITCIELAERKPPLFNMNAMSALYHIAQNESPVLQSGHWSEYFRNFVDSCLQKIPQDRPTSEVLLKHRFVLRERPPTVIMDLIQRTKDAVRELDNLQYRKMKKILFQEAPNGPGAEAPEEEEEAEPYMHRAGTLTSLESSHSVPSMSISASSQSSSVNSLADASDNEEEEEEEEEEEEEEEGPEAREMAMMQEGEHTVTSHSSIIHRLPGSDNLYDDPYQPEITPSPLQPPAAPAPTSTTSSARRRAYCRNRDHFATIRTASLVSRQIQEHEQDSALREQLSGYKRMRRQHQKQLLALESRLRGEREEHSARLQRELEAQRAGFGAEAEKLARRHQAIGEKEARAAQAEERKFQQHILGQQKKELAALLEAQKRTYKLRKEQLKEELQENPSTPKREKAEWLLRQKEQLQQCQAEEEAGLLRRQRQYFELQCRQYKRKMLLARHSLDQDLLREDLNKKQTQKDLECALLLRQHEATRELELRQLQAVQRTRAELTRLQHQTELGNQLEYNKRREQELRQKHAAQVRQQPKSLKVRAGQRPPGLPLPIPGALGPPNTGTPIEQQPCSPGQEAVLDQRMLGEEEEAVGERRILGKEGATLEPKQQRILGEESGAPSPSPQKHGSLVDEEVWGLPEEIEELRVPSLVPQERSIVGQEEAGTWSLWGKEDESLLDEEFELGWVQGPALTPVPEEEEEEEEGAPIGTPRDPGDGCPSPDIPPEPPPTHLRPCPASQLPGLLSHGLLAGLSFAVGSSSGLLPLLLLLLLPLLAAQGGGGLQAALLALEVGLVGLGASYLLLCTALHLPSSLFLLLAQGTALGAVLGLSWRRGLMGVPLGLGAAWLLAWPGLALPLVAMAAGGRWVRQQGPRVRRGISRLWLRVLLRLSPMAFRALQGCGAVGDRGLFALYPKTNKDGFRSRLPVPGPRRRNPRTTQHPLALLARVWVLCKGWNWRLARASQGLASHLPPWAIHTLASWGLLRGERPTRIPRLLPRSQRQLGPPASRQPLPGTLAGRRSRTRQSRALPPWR

[5] = target: T4, Serine/threonine-protein kinase TAO3 (Homo sapiens) (UniProt Q9H2K8); conditions: at 1 µM
T4 sequence (whole entry): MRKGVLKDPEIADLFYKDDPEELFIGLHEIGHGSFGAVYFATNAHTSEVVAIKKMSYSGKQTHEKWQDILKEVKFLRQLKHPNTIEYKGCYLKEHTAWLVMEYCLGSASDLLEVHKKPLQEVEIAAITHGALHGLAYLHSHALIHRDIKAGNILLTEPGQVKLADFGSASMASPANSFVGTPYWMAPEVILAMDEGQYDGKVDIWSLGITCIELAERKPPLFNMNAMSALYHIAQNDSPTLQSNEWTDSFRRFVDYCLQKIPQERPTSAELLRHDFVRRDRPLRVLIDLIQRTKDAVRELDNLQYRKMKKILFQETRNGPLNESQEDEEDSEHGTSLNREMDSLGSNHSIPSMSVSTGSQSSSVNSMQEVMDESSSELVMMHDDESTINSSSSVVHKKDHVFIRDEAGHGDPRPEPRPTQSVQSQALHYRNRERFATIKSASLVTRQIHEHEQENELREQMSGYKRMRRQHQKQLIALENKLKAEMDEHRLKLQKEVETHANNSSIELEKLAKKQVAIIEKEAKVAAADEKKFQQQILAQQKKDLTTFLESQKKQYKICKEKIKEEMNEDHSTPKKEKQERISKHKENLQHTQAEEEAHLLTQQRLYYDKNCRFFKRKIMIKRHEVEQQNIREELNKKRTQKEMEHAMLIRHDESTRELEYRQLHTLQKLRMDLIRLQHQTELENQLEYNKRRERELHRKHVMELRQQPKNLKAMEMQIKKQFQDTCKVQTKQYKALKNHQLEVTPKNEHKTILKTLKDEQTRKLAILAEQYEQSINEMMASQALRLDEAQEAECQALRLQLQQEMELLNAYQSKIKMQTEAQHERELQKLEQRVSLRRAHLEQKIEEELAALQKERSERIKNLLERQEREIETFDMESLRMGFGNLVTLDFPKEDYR

[6] = target: T4, Serine/threonine-protein kinase TAO3 (Homo sapiens); conditions: at 10 µM
[7] = target: T5, Serine/threonine-protein kinase TBK1 (Homo sapiens) (UniProt Q9UHD2); conditions: at 1 µM
T5 sequence (whole entry): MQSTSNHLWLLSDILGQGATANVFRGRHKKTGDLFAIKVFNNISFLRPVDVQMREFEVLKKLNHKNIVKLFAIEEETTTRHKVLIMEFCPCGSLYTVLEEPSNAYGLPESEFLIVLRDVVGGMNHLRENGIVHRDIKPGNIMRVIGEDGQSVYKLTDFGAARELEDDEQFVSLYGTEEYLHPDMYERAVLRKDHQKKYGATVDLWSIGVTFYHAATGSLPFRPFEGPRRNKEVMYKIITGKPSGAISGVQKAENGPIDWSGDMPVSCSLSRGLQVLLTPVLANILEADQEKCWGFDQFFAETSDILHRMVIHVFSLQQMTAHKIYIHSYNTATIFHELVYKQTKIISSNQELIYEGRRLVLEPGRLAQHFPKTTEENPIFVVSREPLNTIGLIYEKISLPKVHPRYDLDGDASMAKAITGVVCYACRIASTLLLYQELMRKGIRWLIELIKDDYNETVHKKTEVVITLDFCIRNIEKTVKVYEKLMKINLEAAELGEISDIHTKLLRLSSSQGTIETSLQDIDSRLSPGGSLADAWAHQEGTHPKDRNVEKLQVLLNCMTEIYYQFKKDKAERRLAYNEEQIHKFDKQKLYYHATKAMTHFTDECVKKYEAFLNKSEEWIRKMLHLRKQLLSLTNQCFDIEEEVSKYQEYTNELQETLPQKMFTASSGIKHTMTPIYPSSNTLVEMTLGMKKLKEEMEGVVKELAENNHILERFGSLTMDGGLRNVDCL

[8] = target: T5, Serine/threonine-protein kinase TBK1 (Homo sapiens); conditions: at 10 µM
[9] = target: T6, TGF-beta receptor type-1 (Homo sapiens) (UniProt P36897); conditions: at 10 µM
T6 sequence (whole entry): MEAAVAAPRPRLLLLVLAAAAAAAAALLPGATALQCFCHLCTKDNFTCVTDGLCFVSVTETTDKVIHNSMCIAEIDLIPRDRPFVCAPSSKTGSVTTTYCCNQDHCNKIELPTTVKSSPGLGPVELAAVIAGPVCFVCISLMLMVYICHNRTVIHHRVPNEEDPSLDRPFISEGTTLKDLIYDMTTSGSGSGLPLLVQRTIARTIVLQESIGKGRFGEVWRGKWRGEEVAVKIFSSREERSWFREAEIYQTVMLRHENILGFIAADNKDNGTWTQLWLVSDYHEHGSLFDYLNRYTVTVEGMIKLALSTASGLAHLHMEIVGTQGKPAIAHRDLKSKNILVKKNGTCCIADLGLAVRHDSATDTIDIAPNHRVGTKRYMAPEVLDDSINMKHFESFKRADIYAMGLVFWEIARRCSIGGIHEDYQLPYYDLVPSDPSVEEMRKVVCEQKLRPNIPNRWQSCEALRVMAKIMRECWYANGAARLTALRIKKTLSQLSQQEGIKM

| Structure (SMILES) | residual activity [1] [%] | residual activity [2] [%] | residual activity [3] [%] | residual activity [4] [%] | residual activity [5] [%] | residual activity [6] [%] | residual activity [7] [%] | residual activity [8] [%] | residual activity [9] [%] |
| --- | --- | --- | --- | --- | --- | --- | --- | --- | --- |
| O=C1Nc2ccccc2/C1=C\c1c(Cl)[nH]c2ccccc12 | 99 | 77 | 63 | 44 | 85 | 40 | 72 | 43 | 74 |
| O=c1cc(N2CCOCC2)oc2c(-c3ccccc3)cccc12 |  |  |  |  |  |  | 68 | 55 |  |
